# ABHD5 PLIN5 PPI: blocks binding of human ABHD5 to perilipin-5 | 0.78% of 360,000 active | Split G. princeps luciferase complementation, luminescence, 4 h | Q00G26+Q8WTS1 | AID 602281 | inhibition, % at 4 µM;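 active = inhibition above the mean inhibition across every tested compound plus 3 SD, cut at about 22% in these data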;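 note: 0% = DMSO only wells and the 100% control is not disclosed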
# Target sequence (Q00G26 whole entry, looked up): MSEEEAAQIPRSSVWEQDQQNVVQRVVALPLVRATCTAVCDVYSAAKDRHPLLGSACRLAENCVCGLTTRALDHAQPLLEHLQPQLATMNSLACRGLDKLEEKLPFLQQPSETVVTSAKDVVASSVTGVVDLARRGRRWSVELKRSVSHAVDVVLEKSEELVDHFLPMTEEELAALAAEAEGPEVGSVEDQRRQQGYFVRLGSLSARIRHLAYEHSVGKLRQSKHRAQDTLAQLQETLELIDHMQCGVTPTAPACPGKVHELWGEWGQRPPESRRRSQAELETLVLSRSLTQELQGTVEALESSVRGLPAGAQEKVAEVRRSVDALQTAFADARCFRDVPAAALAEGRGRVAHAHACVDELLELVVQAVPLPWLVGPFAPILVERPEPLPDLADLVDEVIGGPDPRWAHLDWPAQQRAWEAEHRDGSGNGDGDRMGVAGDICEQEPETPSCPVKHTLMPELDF
# Target sequence (Q8WTS1 whole entry, looked up): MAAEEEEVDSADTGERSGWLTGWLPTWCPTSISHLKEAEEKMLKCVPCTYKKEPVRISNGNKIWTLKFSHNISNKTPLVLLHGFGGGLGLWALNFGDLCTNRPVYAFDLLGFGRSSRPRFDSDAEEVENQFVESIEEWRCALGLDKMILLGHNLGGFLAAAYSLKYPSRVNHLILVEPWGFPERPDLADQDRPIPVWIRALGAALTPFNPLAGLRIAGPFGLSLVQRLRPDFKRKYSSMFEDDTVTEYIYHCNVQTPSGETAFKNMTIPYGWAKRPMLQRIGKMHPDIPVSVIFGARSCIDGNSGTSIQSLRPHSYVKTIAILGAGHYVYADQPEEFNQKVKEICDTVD
# PAX8 inh HTS: lowers PAX8-driven luciferase in RMG-I cells; RMG-I TPO-luciferase reporter, SteadyGlo, 24 h; inhibition, % at 12.6 µM; 1.2% of 360,000 active;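 active = mean replicate inhibition at least 60% with every replicate also reaching 60%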;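 note: luciferase light reporting Pax8 driven TPO promoter activity; plate controls were median of neutral control wells for no effect and mitoxantrone controls for full effect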
# MITF TRPM1 inh: MITF TRPM1 promoter inhibition in SK-MEL-5 cells | SK-MEL-5 TRPM1 promoter luciferase, 24 h | inhibition, % at 12.5 µM | 0.83% of 330,000 active;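 active = mean inhibition across replicates of 60% or more, whatever share of single replicates reaches that level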
# Peg3 prom inh: reduces Peg3 promoter-driven luciferase expression in HeLa | 1.7% of 360,000 active | HeLa PEG-Prom luciferase reporter, luminescence, overnight | inhibition, % at 20 µM;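 active = inhibition of at least 50% at 20 µM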
# Shn3 3UTR inh: reduces Shn3 3'UTR luciferase signal in osteoblasts; Clone20 osteoblast Shn3 3'UTR firefly luciferase, 24 h; 0.52% of 360,000 active; inhibition, % at 12.5 µM;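 active = mean inhibition of at least 75% with every replicate also reaching 75%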;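 note: 0% = median of neutral control wells and 100% = pilot-screen positive control compound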
# EWS-Fli block: blocks EWS/Fli oncoprotein-driven transcription; 0.67% of 350,000 active; inhibition, % at 12.6 µM; A673 NR0B1-luciferase reporter, viability-normalised;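 active = mean inhibition of at least 50% after viability correction, with every replicate also passing that limit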;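 note: firefly luciferase signal divided by Alamar Blue viability fluorescence both relative to DMSO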
# DNA binder FP: binds DNA displacing acridine orange; AC35, µM (doses to about 68 µM), without a hit: at the top dose activity change, negative = DNA binding; shares compounds with EWS-Fli block; salmon sperm DNA acridine orange fluorescence polarization; 2% of 640 active;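 active = fitted curve reaches a 35% signal fall AC35 below twice the sample's top valid tested dose, actives reach about 48 µM in these data; inactive = the rest, including activity in the rising direction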;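 note: lower polarization ratio signals compound binding to DNA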
# * = called active by the depositor; ? = inconclusive; nt = no result shown; ! = not confirmed by another sample. Only some compounds are listed: those with a hit (about 3% of all), similar ones and a draw of the others.
SMILES,ABHD5 PLIN5 PPI,PAX8 inh HTS,MITF TRPM1 inh,Peg3 prom inh,Shn3 3UTR inh,EWS-Fli block,DNA binder FP
S=c1[nH]nc(-c2cc(-c3ccccc3)n[nH]2)n1/N=C/C(Br)=C/c1ccccc1,26*,45,nt,108*,74,75*,0%
COc1cccc(CN2CCC2(C)C(=O)Nc2cccc3cccnc23)c1OC (stereo not given),-7,18,nt,16,17,11,nt
CCN(Cc1ccccc1)c1ccc(/C=N/N=C(N)N)cc1,13,nt,64*,108*,83,57*,-12%
C[C@H](CO)N1C[C@H](C)[C@@H](CN(C)C(=O)Cc2ccccc2)OCCCC[C@H](C)Oc2ccc(NC(=O)Nc3ccc4c(c3)OCO4)cc2C1=O,nt,-12,nt,nt,nt,-8,nt
O=C(c1nnsc1S(=O)c1ccc(Cl)cc1)N1CCOCC1 (stereo not given),73*,112*,88*,101*,94*,78*,-10%
Cc1noc(C)c1S(=O)(=O)Nc1ccc2c(c1)C(=O)N([C@@H](C)CO)C[C@@H](C)[C@@H](CN(C)Cc1ccc(Oc3ccccc3)cc1)O2,nt,nt,nt,nt,nt,14,nt
Cc1ccc(-c2ccc3c(c2)O[C@@H](CN(C)C(=O)Nc2ccc(F)cc2)[C@H](C)CN([C@@H](C)CO)S3(=O)=O)cc1,nt,nt,nt,nt,nt,54*,-10%
Cc1c(NC(=O)CC#N)c(=O)n(-c2ccccc2)n1C,nt,5,nt,nt,nt,-15,nt
COC(=O)c1c(C)n(-c2ccccc2)c2ccc(O)cc12,-8,nt,6,22,19,nt,nt
CC(C)(C)c1ccc(Oc2ccc(N)cn2)cc1,-8,14,nt,30,39,71*,-14%
COCC(=O)Nc1ccc2c(c1)[C@@H]1C[C@@H](CC(=O)NCc3ccc(-c4ccccc4)cc3)O[C@@H](CO)[C@@H]1O2,nt,42,nt,nt,nt,60*,6%
CO[C@H]1CN(C)C(=O)c2ccc(NC(=O)c3ccc(-c4ccccc4)cc3)cc2OC[C@H](C)NC[C@H]1C,nt,?,nt,nt,nt,83*,-14%
CC(=O)N(C)C[C@@H]1Oc2cc(C3=CCCCC3)ccc2S(=O)(=O)N([C@H](C)CO)C[C@@H]1C,nt,nt,nt,nt,nt,-13,nt
O=C1CCCC2=C1C(c1ccccn1)Nc1ccc(C(=O)c3ccccc3)cc1N2 (stereo not given),0,3,10,-1,-3,80*,-6%
CCc1c(C(=O)NN2C(=O)C3CCCCC3C2=O)csc1C (stereo not given),2,2,-20,-2,-9,65*,-2%
Cc1c(-c2nc(-c3ccc(C(C)(C)C)cc3)no2)n(C)oc1=O,-6,19,36,23,nt,56*,3.5µM*
CC(C)(C)c1ccc(Oc2ccc(NC(=O)c3ccccc3C(=O)O)cn2)cc1,2,14,nt,12,44,63*,2%
C[C@@H]1CN([C@@H](C)CO)C(=O)c2cccc(NS(=O)(=O)c3ccccc3)c2O[C@@H]1CN(C)Cc1ccc(C(=O)Nc2ccccc2N)cc1,nt,37,nt,nt,nt,52*,0%
Cc1ccc(S(=O)(=O)N(C)C[C@H]2OCCCC[C@@H](C)Oc3ccc(N(C)C)cc3C(=O)N([C@@H](C)CO)C[C@@H]2C)cc1,nt,42,nt,nt,nt,-5,nt
C[C@@H]1CN([C@@H](C)CO)C(=O)c2cc(/C=C/c3ccccc3)cnc2O[C@H]1CN(C)S(=O)(=O)c1cn(C)cn1,nt,17,nt,nt,nt,-3,nt
COc1ccc2oc(-c3ccccc3)cc(=O)c2c1,-3,nt,nt,-44,7,60*,-4%
O=C(Nc1nccs1)[C@@H]1[C@@H](CO)[C@@H]2Cn3c(cccc3=O)[C@H]1N2C(=O)C1CC1,nt,nt,nt,nt,nt,5,nt
O=C(CN1CCN(c2ccccc2)CC1)c1ccc2cc[nH]c2c1,2,8,nt,-7,-21,-12,nt
Cc1ccc2c(c1)C(=O)C(=O)N2Cc1ccc(Br)cc1,18,3,17,-26,-6,-18,nt
O=C(NCC[C@@H]1CC[C@@H](NS(=O)(=O)Cc2ccccc2)[C@@H](CO)O1)C1CCCC1,nt,-11,nt,nt,nt,0,nt
SMILES,ABHD5 PLIN5 PPI,PAX8 inh HTS,MITF TRPM1 inh,Peg3 prom inh,Shn3 3UTR inh,EWS-Fli block,DNA binder FP
Nc1nc(N)c(-c2cccc(C(F)(F)F)c2)c(Cc2cccc(C(F)(F)F)c2)n1,8,5,19,39,?,58*,-3%
C[C@@H]1CN([C@H](C)CO)C(=O)Cc2cc(NC(=O)Nc3cccc4ccccc34)ccc2O[C@H]1CN(C)Cc1ccncc1,nt,6,nt,nt,nt,nt,nt
O=C(C[C@H]1CC[C@@H](NC(=O)C2CC2)[C@@H](CO)O1)Nc1nccs1,nt,-3,nt,nt,nt,-4,nt
Cc1noc(C)c1NC(=O)N(C)C[C@H]1Oc2c(NC(=O)NC3CCCCC3)cccc2C(=O)N([C@@H](C)CO)C[C@@H]1C,nt,nt,nt,nt,nt,-5,nt
CN(c1ccc(NC(=O)CCc2c[nH]c3ccccc23)cc1)c1ccccn1,nt,20,nt,nt,nt,59*,-7%
O=C(NCc1cccnc1)C1Cc2c(-c3ccc(Cl)cc3)ccnc2O1 (stereo not given),-1,29,nt,18,0,52*,-3%
Cc1ccc(S(=O)(=O)N(C)C[C@@H]2Oc3ccc(NC(=O)CCCN(C)C)cc3C(=O)N([C@@H](C)CO)C[C@@H]2C)cc1,nt,-4,nt,nt,nt,12,nt
Cc1cccc(S(=O)(=O)N2C[C@@H]3[C@H](c4ccccc42)[C@@H](CO)N3C(=O)CC2CC2)c1,nt,7,nt,nt,nt,-1,nt
C[C@H]1CN([C@@H](C)CO)S(=O)(=O)c2ccc(C#CC(C)(C)O)cc2O[C@@H]1CN(C)Cc1ccc(-c2ccccc2)cc1,nt,nt,nt,nt,nt,68*,4%
C/C=C/c1ccc([C@H]2[C@@H](CO)N3C(=O)CN(S(=O)(=O)c4cccc(F)c4)C[C@@H]23)cc1,nt,nt,nt,nt,nt,52*,-2%
C[C@@H]1CN([C@@H](C)CO)C(=O)Cc2cc(NS(=O)(=O)c3cccs3)ccc2O[C@H]1CN(C)Cc1ccc(Cl)c(Cl)c1,nt,nt,nt,nt,nt,59*,-9%
Cc1ccc(NC(=O)c2nc[nH]c2C(=O)NCCCCCCNC(=O)c2[nH]cnc2C(=O)Nc2ccc(C)cc2)cc1,-4,1,5,46,1,4,nt
C[C@H](CO)N1C[C@H](C)[C@H](CN(C)Cc2ccccc2)Oc2ccc(NC(=O)CCCCCC(=O)Nc3ccccc3N)cc2CC1=O,nt,11,nt,nt,nt,56*,-9%
C[C@H]1CN([C@@H](C)CO)C(=O)Cc2cc(NC(=O)CCCCCC(=O)Nc3ccccc3N)ccc2O[C@H]1CN(C)Cc1ccc(Cl)c(Cl)c1,nt,53,nt,nt,nt,51*,-7%
CC1(C(=O)NCc2ccco2)Cc2c(-c3cccc(C(N)=O)c3)ccnc2O1 (stereo not given),-3,nt,nt,6,1,53*,-11%
COc1ccc(Cn2cc3c(-c4ccc(F)cc4)nnc-3c3cc(OC)c(OC)cc32)cc1,10,92*,83*,101*,-4,66*,-25%
